The supplement of paper PMC13380429

Experiments:
[1] = tested on: Vero E6 infected with SARS-CoV-2; experiment: morphology score (similarity to uninfected cells); higher = more like uninfected cells; conditions: 24 h
[2] = tested on: Vero E6 infected with SARS-CoV-2; experiment: SARS-CoV-2 infection rate relative to infected DMSO; higher = more infection, active = 60 or less; conditions: 24 h

COc1ccccc1N1CCN(CCCNc2cc(=O)n(C)c(=O)n2C)CC1 [urapidil] (10 µM)
morphology score [1]: 0.088 | SARS-CoV-2 infection rate [2]: 101% (inactive)

Cc1nc2c([nH]1)-c1ccccc1N(C(=O)c1ccc(NC(=O)c3ccccc3-c3ccccc3)cc1)CC2 [conivaptan] (10 µM)
morphology score [1]: 0.193 | SARS-CoV-2 infection rate [2]: 107% (inactive)

O=NO [sodium-nitrite] (10 µM)
morphology score [1]: 0.176 | SARS-CoV-2 infection rate [2]: 108% (inactive)

Oc1cc2c(cc1O)[C@H](Cc1cccc3ccccc13)NCC2 (10 µM)
morphology score [1]: -0.102 | SARS-CoV-2 infection rate [2]: 119% (inactive)

CN1c2ccccc2C(=O)N2CCc3c([nH]c4ccccc34)C21 (stereo in doubt) [evodiamine] (10 µM)
morphology score [1]: -0.093 | SARS-CoV-2 infection rate [2]: 100% (inactive)

COCCNC(=O)Cn1cnc([N+](=O)[O-])n1 [sanazole] (10 µM)
morphology score [1]: 0.122 | SARS-CoV-2 infection rate [2]: 93% (inactive)

O=C(NO)C1(CS(=O)(=O)c2ccc(Oc3ccc(Cl)cc3)cc2)CCOCC1 (10 µM)
morphology score [1]: 0.0418 | SARS-CoV-2 infection rate [2]: 98.5% (inactive)

CCOC(=O)C1=CCCC[C@H]1S(=O)(=O)Nc1ccc(F)cc1Cl [resatorvid] (10 µM)
morphology score [1]: 0.0683 | SARS-CoV-2 infection rate [2]: 99.5% (inactive)

O=C(NCCN1CCCCC1)c1ccc(I)cc1 [N-[2-(piperidinylamino)ethyl]-4-iodobenzamide] (10 µM)
morphology score [1]: 0.317 | SARS-CoV-2 infection rate [2]: 91.5% (inactive)

CCCC[C@]1(CC)CS(=O)(=O)c2cc(CNC(CC(=O)O)CC(=O)O)c(OC)cc2[C@@H](c2ccccc2)N1 (10 µM)
morphology score [1]: 0.0912 | SARS-CoV-2 infection rate [2]: 90.5% (inactive)

O=C(COc1ccc(Cl)cc1)N1CCN(Cc2ccc3c(c2)OCO3)CC1 [fipexide] (10 µM)
morphology score [1]: -0.165 | SARS-CoV-2 infection rate [2]: 112% (inactive)

NS(=O)(=O)c1nn2cc(-c3ccccc3)nc2s1 (10 µM)
morphology score [1]: 0.289 | SARS-CoV-2 infection rate [2]: 97.5% (inactive)

Cc1cccc(C)c1NC(=O)C1CCCCN1C (stereo unspecified) [mepivacaine] (10 µM)
morphology score [1]: 0.171 | SARS-CoV-2 infection rate [2]: 97.5% (inactive)

C/C=C1/[C@H](O[C@@H]2O[C@H](CO)[C@@H](O)[C@H](O)[C@H]2O)OC=C(C(=O)OC)[C@H]1CC(=O)OCCc1ccc(O)c(O)c1 [oleuropein] (10 µM)
morphology score [1]: -0.0158 | SARS-CoV-2 infection rate [2]: 112% (inactive)

CC(C)[C@H]1[C@@H]2CC[C@@H](C2)[C@@H]1N (10 µM)
morphology score [1]: 0.109 | SARS-CoV-2 infection rate [2]: 82% (inactive)

Cc1oc(-c2ccccc2)nc1CCC(=O)c1ccc(CC2SC(=O)NC2=O)cc1 (stereo unspecified) [darglitazone] (10 µM)
morphology score [1]: 0.276 | SARS-CoV-2 infection rate [2]: 98.5% (inactive)

Nc1nc(N)c2nc(-c3cccc(O)c3)cnc2n1 (10 µM)
morphology score [1]: 0.242 | SARS-CoV-2 infection rate [2]: 101% (inactive)

O=C1NC(=O)[C@@]2(CCOc3ccc(F)cc32)N1 [sorbinil] (10 µM)
morphology score [1]: 0.139 | SARS-CoV-2 infection rate [2]: 98% (inactive)

Cc1c(I)c(=O)n(-c2ccccc2)n1C [iodoantipyrine] (10 µM)
morphology score [1]: 0.0311 | SARS-CoV-2 infection rate [2]: 118% (inactive)

O=c1c(-c2ccc(O)cc2)coc2c([C@@H]3O[C@H](CO)[C@@H](O)[C@H](O)[C@H]3O)c(O)ccc12 [kakonein] (10 µM)
morphology score [1]: -0.0186 | SARS-CoV-2 infection rate [2]: 103% (inactive)

CCCOC(=O)c1ccc(O)cc1 [propyl 4-hydroxybenzoate] (10 µM)
morphology score [1]: -0.0462 | SARS-CoV-2 infection rate [2]: 111% (inactive)

CC(C)=CCC[C@](C)(O)[C@H]1CC[C@]2(C)[C@@H]1[C@H](O)C[C@@H]1[C@@]3(C)CC[C@H](O)C(C)(C)[C@@H]3[C@@H](O)C[C@]12C [hemomex-s] (10 µM)
morphology score [1]: 0.173 | SARS-CoV-2 infection rate [2]: 104% (inactive)

Clc1cccc(Nc2nnc(-c3ccccc3)c3ccccc23)c1 (10 µM)
morphology score [1]: 0.2 | SARS-CoV-2 infection rate [2]: 94% (inactive)

COc1cc(OC)c2c(=O)[nH]c(-c3cc(C)c(OCCO)c(C)c3)nc2c1 [apabetalone] (0.833333 µM)
morphology score [1]: 0.0872 | SARS-CoV-2 infection rate [2]: 106% (inactive)

OCc1cc([C@@H](O)CNCCCCCCOCCOCc2c(Cl)cccc2Cl)ccc1O [vilanterol] (10 µM)
morphology score [1]: 0.0228 | SARS-CoV-2 infection rate [2]: 111% (inactive)

Cc1ccc2c(c1)[C@H]1CN(C)CC[C@H]1N2 [stobadine] (10 µM)
morphology score [1]: 0.0748 | SARS-CoV-2 infection rate [2]: 98% (inactive)

COc1ccsc1CNCC[C@@]1(c2ccccn2)CCOC2(CCCC2)C1 (10 µM)
morphology score [1]: -0.0456 | SARS-CoV-2 infection rate [2]: 103% (inactive)

CN[C@@H]1[C@@H](O)[C@@H](O[C@@H]2[C@@H](O)[C@H](O[C@H]3O[C@H](CN)[C@@H](O)[C@H](O)[C@H]3O)[C@@H](N)C[C@H]2NC(=O)[C@@H](O)CN)OC[C@]1(C)O [isepamicin] (10 µM)
morphology score [1]: 0.0671 | SARS-CoV-2 infection rate [2]: 109% (inactive)
